Screens from PubChem.
The list is a sample of the results.
aSyn UTR act – Activators working through SNCA 5'UTR binding (MLPCN). activity score, % (tested at 7.5 µM), hits read low. alpha-synuclein 5'UTR reporter, activators screen. AID 1814. actives 7.1% (n = 300,000); in the data active = activity score below about -60%
* = called active by the depositor.

SMILES	aSyn UTR act
CCOc1ccc(-n2nc3ccc(NC(=O)CC)cc3n2)cc1	-120*
CN1CCN(c2ccc(C(=O)c3ccc(F)cc3)cc2)CC1	-133*
CCCc1ccc(Oc2cc(C)nc(N3CCOCC3)n2)cc1	-63*
CCOC(=O)c1c(C)[nH]c(C(=O)CN2C(=O)NC3(CCCC3)C2=O)c1C	-67*
CC(C)c1cc(C(=O)Nc2ccc3c(c2)OCO3)no1	-173*
Cc1ccc(N=C2NC(=O)S/C2=C\c2ccco2)cc1	-63*
CC(C)(C)OC(=O)N/N=C\C=C\c1ccc2c(c1)OCO2	-197*
NC(=O)c1c(NC(=O)c2cccnc2)sc2c1CCCC2	-221*
COCCCNC(=O)c1cc2c(-c3ccc(Cl)cc3)nn(C)c2s1	-72*
O=C(O)/C=C/C(=O)c1ccc2c(c1)CCc1ccccc1-2	-111*
COc1nc(-c2ccccc2)nnc1-c1ccccc1	-124*
O=[N+]([O-])c1cccc(-c2ccc(/C=N/Nc3nc(N4CCCCC4)nc(N4CCCCC4)n3)o2)c1	73
CC(=O)c1cccc(NC(=O)c2cc3nc(C)cc(C)n3n2)c1	-139*
Cc1ccc(-c2cc(N)n(-c3ccc(C)cc3)n2)cc1	-124*
Cc1cs/c(=N\N=C\c2cccc([N+](=O)[O-])c2)n1Cc1ccco1	-97*
C/C(CC(=O)Nc1ccc(F)cc1F)=N\NC(=O)C(=O)N1CCCCC1	-68*
CCOC(=O)c1ccc(-c2ccc(CO)o2)cc1	-132*
CCC1CCCCN1c1nc(-c2cccc(OC)c2O)nc2ccccc12 (centres undefined)	-98*
N#Cc1cc(-c2ccccc2)nn1-c1ccccc1	-68*
CC(C)(C)c1ccc(OCCCC(=O)Nc2ccc(S(N)(=O)=O)cc2)cc1	-146*
CCCSc1nsc(NC(=O)Nc2ccc(F)cc2F)n1	-129*
O=C(Nc1ccc2c(c1)CCC2)c1cnccn1	-175*
CC(=O)c1c(C)[nH]c(C(=O)N2CCN(c3cc(Cl)ccc3C)CC2)c1C	57
COc1ccc(-c2csc3nc(-c4ccccc4F)oc(=O)c23)cc1	-101*
CCN(Cc1ccccc1)c1ccc(/C=N/N=C(N)N)cc1	94
SMILES	aSyn UTR act
O=c1c2ccccc2oc2cc(NCCCN3CCOCC3)ccc12	-127*
Cc1onc(-c2ccccc2)c1C(=O)NC(=S)NNC(=O)c1ccccc1O	63
O=C(O)c1ccc(-c2noc(-c3ccccc3C(F)(F)F)n2)cc1	-109*
COc1ccc2nc(SCC(C)=O)c(C#N)cc2c1	-70*
Cc1cccc(NC(=O)CNc2cc(C)ccc2C)c1	-68*
CCN(CCn1cccn1)C(=O)CCc1nnc(-c2ccccc2)o1	-73*
Cc1cc(C(=O)COC(=O)c2ccc3c(c2)OCO3)c(C)n1CC1CCCO1 (centres undefined)	-68*
COc1ccc2nc(N3C(=O)C(O)=C(C(=O)c4ccco4)C3c3ccccc3OC)sc2c1 (centres undefined)	-114*
Oc1ccc(COCc2ccccc2)c2cccnc12	51
Cn1cc(C(=O)N/N=C/C(Br)=C\c2ccccc2)ccc1=O	-83*
CC(C)Cc1ccc(/C=C/C(=O)NC2CC2)cc1	-108*
CCN(CC)CCN1C(=O)C(=O)/C(=C(/O)c2ccc(OC(C)C)cc2)C1c1cccs1 (centres undefined)	-122*
O=C(Nc1ccccn1)c1ccc(S(=O)(=O)N2CCCCCC2)cc1	-87*
O=C(Nc1ccc(NC(=O)c2ccccc2Br)cc1)c1ccccc1	-84*
COc1ccc(OCCOc2ccccc2[N+](=O)[O-])cc1	-153*
CCN(C(=O)c1ccco1)c1nnc(-c2ccc(OC)cc2)s1	-135*
Cc1ccc(C(=O)Nc2ccc(Br)c(C(F)(F)F)c2)cc1	-212*
COc1ccc(NC(=O)CSc2ccccn2)c([N+](=O)[O-])c1	-72*
COc1ccc(-c2[nH]ncc2CN2CCC(O)(c3ccc(Cl)cc3)CC2)cc1	87
COc1ccc(NC(=O)COc2ccc(/C=N/n3c(C)nnc3C)cc2OC)cc1	-91*
O=C(O)c1ccc2c(=O)n3c(nc2c1)/C(=C/c1ccc(F)cc1)CC3	-73*
CCC/C(=N/NC(=O)c1ccc2c(c1)OCO2)c1cccs1	-69*
Oc1ccc(C=Nc2ccccc2-c2nc3ccccc3[nH]2)cc1	-142*
COc1ccc(-c2noc(CSc3nnc(CCc4ccccc4)n3-c3ccccc3)n2)cc1OC	52
CC(=O)c1cccc(NC(=O)N2CCCc3ccccc32)c1	-131*
SMILES	aSyn UTR act
Cc1cc(C)c(C#N)c(SCC(=O)Nc2ccc3c(c2)OCO3)n1	-145*
COC(=O)C1CCN(C(=O)c2oc3c(Cl)cc(C)cc3c2C)CC1	-74*
O=C(O)C(=O)/C(=C\c1ccc([N+](=O)[O-])cc1)c1ccc2ccccc2n1	-88*
CC(=O)Nc1cccc(C(=O)/C=C/c2ccc(F)cc2)c1	-103*
CC(C)C(C(=O)Nc1nccs1)c1ccc(Cl)cc1 (centres undefined)	58
Cc1cccc(Nc2ncnc3ccccc23)c1	-98*
CCOC(=O)/C=C/COc1ccccc1[N+](=O)[O-]	-70*
CCc1ccc(NC(=O)CCC(=O)Nc2nnc(C(F)(F)F)s2)cc1	-73*
O=C(N/N=C/c1c[nH]c2ccccc12)c1ccc2c(c1)OCCO2	-140*
CCn1c(=N)n(CC(=O)c2ccc(Cl)c(Cl)c2)c2ccccc21	-186*
Cc1ccc(NP(=O)(c2ccc(N(C)C)cc2NC(=O)c2cccs2)N2CCOCC2)cc1 (centres undefined)	-91*
CCc1ccc(NC(=O)C2(C)Cc3ccccc3C(=O)O2)cc1 (centres undefined)	-142*
CC(=O)Nc1nc2ccccc2n1Cc1ccc(Cl)cc1	51
COc1ccc(-c2cc(-c3ccccc3)n[nH]2)c(O)c1	-217*
NNC(=O)c1cc2cc3ccccc3nc2s1	-94*
Cc1ccc(NC(=O)c2cc3ccccc3oc2=N)cc1	82
O=C(Nc1nc2c(F)cccc2s1)c1ccco1	-121*
Cc1ccccc1C(=O)N/N=C/c1ccc([N+](=O)[O-])s1	93
COc1ccc2oc(=O)c(C(=O)N3CCN(c4ccccc4C)CC3)cc2c1	-157*
C/C(=N\n1nnnc1Nc1ccccc1)c1ccc(N)cc1	-124*
COCCN(CCOC)c1ncnc2c1cnn2-c1ccc(Cl)cc1	-139*
CCSc1nc2ccccc2n1C(=O)/C=C\c1ccc(OC)c(OC)c1	-112*
Cn1c(/C=C/c2cccc([N+](=O)[O-])c2)c([N+](=O)[O-])c(=O)n(C)c1=O	-194*
COc1ccccc1/C=C/c1nc2ccccc2c(=O)o1	-107*
COc1ccc(Oc2nc(-c3ccccn3)nc3ccccc23)cc1	-110*
SMILES	aSyn UTR act
Cn1c(SCc2ccccc2F)nnc1-c1ccccn1	-123*
Cc1cc(C)[n+]2n1C(=O)C(c1ccccc1)=C2[O-]	-93*
Cc1cccc(C(=O)Nc2ccc(O)cc2)c1	-98*
Cc1ccc(-n2c(C)nc3oc4ccccc4c(=O)c3c2=O)cc1	-241*
O=C(CN1CCN(Cc2ccccc2)CC1)N/N=C\C=C/c1ccco1	-71*
N/C(=N\OC(=O)COc1ccc(Cl)cc1Br)c1cccnc1	-157*
O=C(O)c1cccc(COc2ccccc2Cl)c1	103
O=C(Nc1ccc2ccccc2n1)c1ccccc1Cl	-71*
Cn1ncc2cc(NC(=S)NC(=O)c3ccccc3)ccc21	-201*
COC(=O)c1c(N)sc(C(=O)NCCc2ccccc2)c1C	105
CN(C)/N=C/c1ccc(N2CCOCC2)cc1	-96*
CC(=O)c1sc(NC(=O)c2ccccc2C)nc1C	-88*
O=c1c([N+](=O)[O-])c(N2CCOCC2)c2ccccc2n1Cc1ccccc1	46
COc1ccc(/C=C/C(=O)c2cc(F)ccc2OC(=O)c2ccccc2OC)cc1OC	68
c1cnc(SCCOc2cccc3ccccc23)nc1	-186*
Cc1ccc(C(=O)Nc2nccc(-c3cccs3)n2)cc1	-66*
O=[N+]([O-])c1ccc(CSc2nc3ccccc3[nH]2)cc1	-114*
CCCCOC(=O)Nc1ccc(C)c(Cl)c1	-164*
Cc1ccc(OCCn2nnc3ccccc32)cc1C	-200*
